Test results as given in the supplement of paper PMC7411640.
Where a name gives a salt, the structure may show the parent alone.

Test system: MDA-MB-468
Test: phospho-S6 immunofluorescence (DAPI-normalised), per-plate z-score; higher = higher phospho-S6 signal (less pathway suppression)
Details: 24 h
Experimental: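 GPCR-targeted compound library (MedChemExpress HY-L006) tested on MDA-MB-468 PTEN-null TNBC cells in 384-well plates at 0.1, 1 or 10 uM, combined with vehicle, GDC0941 450 nM or lapatinib 1 uM, for 24 h. Phospho-S6 (S240/244) immunofluorescence normalised to DAPI and expressed as a per-plate z-score; values are the mean of biological triplicates.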

| SMILES | phospho-S6 immunofluorescence (z-score) (co-treatment: GDC0941 450 nM) | phospho-S6 immunofluorescence (z-score) (co-treatment: lapatinib 1 uM) | phospho-S6 immunofluorescence (z-score) (co-treatment: vehicle) |
| --- | --- | --- | --- |
| NCCc1ccc(O)c(O)c1 [Dopamine (hydrochloride)] (compound 10 µM) | 0.84 | 0.53 | 0.15 |
| C#CCOc1ccc2c(c1)c(-c1ccc(C(C)C)cc1)nc(=O)n2C(C)C [Calcium-Sensing Receptor Antagonists I] (compound 10 µM) | -3.51 | -4.39 | -4.18 |
| COc1ccc2c(c1)c(CC(=O)N1CCOCC1)c(C)n2C(=O)c1ccc(Cl)cc1 (compound 10 µM) | -3.35 | -6.12 | -6.12 |
| CNC(=O)[C@H]1O[C@@H](n2cnc3c(NCc4cccc(I)c4)nc(Cl)nc32)[C@H](O)[C@@H]1O (compound 10 µM) | -1.27 | -1.18 | -2.34 |
| COc1ccccc1N1CCN(CC(O)COc2cccc3ccccc23)CC1 (stereo not given) [Naftopidil] (compound 10 µM) | -0.13 | -0.63 | 0.64 |
| CC(C)NCC(O)c1ccc(NS(C)(=O)=O)cc1 (stereo not given) [Sotalol (hydrochloride)] (compound 10 µM) | 1.31 | 1.24 | 0.37 |
| COc1ccc(CNC(=O)c2sc3nc(C)cc(C)c3c2N)cc1 (compound 10 µM) | -1.98 | 1.66 | 0.34 |
| Cc1ccc(Sc2ccccc2N2CCNCC2)c(C)c1 [Vortioxetine (hydrobromide)] (compound 10 µM) | -5.79 | -11.4 | -9.37 |
| COc1cc(/C=C/C(=O)NCCn2c(C(F)(F)F)cc3ccccc32)cc(OC)c1OC (compound 10 µM) | -3.69 | -6.85 | -8.39 |
| CN1CCN2c3c(cccc31)[C@@H]1CN(CCCC(=O)c3ccc(F)cc3)CC[C@@H]12 [lumateperone (Tosylate)] (compound 10 µM) | -3.44 | -3.22 | -5.62 |
| COc1cc2c(cc1OC)-c1cc3ccc4c(c3c[n+]1CC2)OCO4 [Epiberberine (chloride)] (compound 10 µM) | -0.39 | 0.22 | 1.66 |
| OCCOCCN1CCN(C(c2ccccc2)c2ccccc2)CC1 [Decloxizine (dihydrochloride)] (compound 10 µM) | 0.55 | -0.6 | -0.19 |
| Cc1noc(-c2ccc(-c3ccc(CC(=O)O)cc3)cc2)c1NC(=O)O[C@H](C)c1ccccc1 [AM095 (free acid)] (compound 10 µM) | 1.08 | 0.37 | 0.82 |
| COc1ccc(S(=O)(=O)Nc2c(C)cc(C)cc2C)cc1 (compound 10 µM) | 0.04 | -0.37 | -1.05 |
| COc1cccc(-c2c(C)n(Cc3c(F)cccc3C(F)(F)F)c(=O)n(C[C@H](NCCCC(=O)O)c3ccccc3)c2=O)c1F [Elagolix] (compound 10 µM) | 0.62 | -0.03 | 0.51 |
| CC(C)Cc1ccc([C@@H](C)C(=O)NS(C)(=O)=O)cc1 [Reparixin] (compound 10 µM) | 0.03 | 0.34 | -1.14 |
| CCCCN1CCC(CNC(=O)c2c3n(c4ccccc24)CCCO3)CC1 [Piboserod] (compound 10 µM) | -0.39 | -0.44 | 0.08 |
| OC(CNCC(O)C1CCc2cc(F)ccc2O1)C1CCc2cc(F)ccc2O1 (stereo not given) [Nebivolol (hydrochloride)] (compound 10 µM) | -2.5 | -3.76 | -2.22 |
| CNCC(O)c1ccc(O)c(O)c1 [L-Epinephrine] (compound 10 µM) | 0.44 | 2.36 | -0.3 |
| O=C(c1ccc(F)cc1)N1CCC[C@H](c2nc(-c3ccc(F)cc3)no2)C1 (compound 10 µM) | -2.64 | -3.29 | -2.93 |
| Cn1c(=O)c2nc[nH]c2n(C)c1=O [Theophylline] (compound 10 µM) | 0.11 | 0.16 | 0.71 |
| CS(=O)(=O)c1cc(F)cc2c3c(n(Cc4ccc(Cl)cc4)c12)[C@@H](CC(=O)O)CC3 [Laropiprant] (compound 10 µM) | 0.48 | 0.81 | 0.75 |
| CNC[C@H](O)c1cccc(O)c1 [(R)-(-)-Phenylephrine (hydrochloride)] (compound 10 µM) | 0.67 | 1.18 | 1.13 |
| CC[C@H](C)[C@@H]1NC(=O)[C@H](Cc2ccc(O)cc2)NC(=O)[C@@H](N)CSSC[C@@H](C(=O)N2CCC[C@H]2C(=O)N[C@@H](CC(C)C)C(=O)NCC(N)=O)NC(=O)[C@H](CC(N)=O)NC(=O)[C@H](CCC(N)=O)NC1=O [Oxytocin (acetate)] (compound 10 µM) | -0.77 | -0.07 | -0.87 |
| C[C@H](NC(=O)c1cc(Cl)ccc1Oc1ccc(F)cc1)c1ccc(C(=O)O)cc1 (compound 10 µM) | -0.64 | 0.18 | 0.3 |

| SMILES | phospho-S6 immunofluorescence (z-score) (co-treatment: GDC0941 450 nM) | phospho-S6 immunofluorescence (z-score) (co-treatment: lapatinib 1 uM) | phospho-S6 immunofluorescence (z-score) (co-treatment: vehicle) |
| --- | --- | --- | --- |
| Fc1ccc(-c2cncc(CN3CCN(c4cccc5c4OCCO5)CC3)c2)cc1 [Adoprazine] (compound 10 µM) | -2.84 | -1.05 | -2.49 |
| CN1CCc2c(c3ccccc3n2Cc2ccccc2)C1 [Mebhydrolin (napadisylate)] (compound 10 µM) | -0.29 | -1.06 | 0.64 |
| N=C(N)NCCCCN [Agmatine (sulfate)] (compound 10 µM) | 0.88 | -0.16 | 0.73 |
| CCNC(=O)[C@H]1O[C@@H](n2cnc3c(N)nc(NCCc4ccc(CCC(=O)O)cc4)nc32)[C@H](O)[C@@H]1O (compound 10 µM) | 0.05 | 1.28 | -0.14 |
| Cc1c(C(=O)NN2CCCCC2)nn(-c2ccc(Cl)cc2Cl)c1-c1ccc(I)cc1 (compound 10 µM) | -1.91 | -1.68 | -2.82 |
| C=CCN1CCCC1CNC(=O)c1cc(S(N)(=O)=O)cc(OC)c1OC (stereo not given) [Veralipride] (compound 10 µM) | -0.02 | 1.05 | 0.08 |
| CCNC(=O)[C@@H]1CCCN1C(=O)[C@H](CCCNC(=N)N)NC(=O)[C@H](CC(C)C)NC(=O)[C@@H](CC(C)C)NC(=O)[C@H](Cc1ccc(O)cc1)NC(=O)[C@H](CO)NC(=O)[C@H](Cc1c[nH]c2ccccc12)NC(=O)[C@H](Cc1c[nH]cn1)NC(=O)[C@@H]1CCC(=O)N1 [Leuprolide (Acetate)] (compound 10 µM) | 0.41 | -0.17 | 0.11 |
| O=C(N[C@H]1CCN(C(=O)c2cc(C(F)(F)F)cc(C(F)(F)F)c2)[C@H](Cc2ccc(Cl)cc2)C1)c1ccnc2ccccc12 (compound 10 µM) | -1.97 | -1.9 | -1.44 |
| OC(CCCN1CCCCC1)(c1ccccc1)c1ccccc1 [Diphenidol (hydrochloride)] (compound 10 µM) | 0.19 | 1.09 | 0.38 |
| CC(=O)OCC(=O)[C@@]1(O)CC[C@H]2[C@@H]3CCC4=CC(=O)CC[C@]4(C)[C@H]3C(=O)C[C@@]21C [Cortisone (acetate)] (compound 10 µM) | 0.51 | 1.06 | 0.93 |
| Cc1noc(NS(=O)(=O)c2ccc(N)cc2)c1C [Sulfisoxazole] (compound 10 µM) | 1.15 | -0.03 | 0.55 |
| CN(C)C(=O)N[C@H]1CC[C@H](CCN2CCN(c3cccc(Cl)c3Cl)CC2)CC1 [Cariprazine (hydrochloride)] (compound 10 µM) | 0.26 | -1.23 | 1.3 |
| O=S(=O)(c1ccccc1)c1cnc2c(N3CCNCC3)cccc2c1 (compound 10 µM) | 0.13 | -2.25 | 0.76 |
| COc1cc(N)c(Cl)cc1C(=O)NC1CCN(Cc2ccccc2)CC1 [Clebopride (malate)] (compound 10 µM) | 0.46 | -0.14 | 0.29 |
| CN(C)CC/C=C1/c2ccccc2COc2ccc(CC(=O)O)cc21 [Olopatadine (hydrochloride)] (compound 10 µM) | 0.01 | 0.08 | -0.35 |
| CCCCC(=O)N(Cc1ccc(-c2ccccc2-c2nnn[nH]2)cc1)[C@H](C(=O)O)C(C)C [Valsartan] (compound 10 µM) | 0.04 | 0.5 | 0.13 |
| O=C(CCCN1CCC(O)(c2ccc(Cl)cc2)CC1)c1ccc(F)cc1 [Haloperidol] (compound 10 µM) | 1.78 | -0.01 | 0.93 |
| NC(=O)c1ccc[n+]([O-])c1 [Nicotinamide N-oxide] (compound 10 µM) | 0.09 | 0.22 | -0.26 |
| COc1ccc2ccc(=O)oc2c1CC=C(C)C [Osthole] (compound 10 µM) | 0.06 | 0.19 | 0.23 |
| CCOC(=O)O[C@]1(C(=O)OCCl)CC[C@H]2[C@@H]3CCC4=CC(=O)C=C[C@]4(C)[C@H]3[C@@H](O)C[C@@]21C [Loteprednol Etabonate] (compound 10 µM) | -0.86 | 0.31 | -1.08 |
| C[C@@H](O[C@H]1OCCN(Cc2n[nH]c(=O)[nH]2)[C@H]1c1ccc(F)cc1)c1cc(C(F)(F)F)cc(C(F)(F)F)c1 [Aprepitant] (compound 10 µM) | -1.22 | -1.02 | 0.64 |
| CN(C)CCOC(c1ccccc1)c1ccccc1 [Diphenhydramine (hydrochloride)] (compound 10 µM) | -0.32 | -0.09 | 0.32 |
| C[C@](N)(Cc1ccc(O)c(O)c1)C(=O)O (compound 10 µM) | -0.58 | 0.11 | -0.1 |
| CC(C)C[C@H](NC(=O)[C@H](CC(C)C)NC(=O)[C@H](Cc1ccccc1)NC(=O)[C@@H](N)CO)C(=O)N[C@@H](CCCN=C(N)N)C(=O)N[C@@H](CC(N)=O)C(=O)O (compound 10 µM) | -1.01 | -0.25 | 0.03 |
| CN1N=C2CCN(C(=O)[C@@H](COCc3ccccc3)NC(=O)C(C)(C)N)C[C@@]2(Cc2ccccc2)C1=O [Capromorelin (Tartrate)] (compound 10 µM) | -0.05 | -0.67 | -0.14 |
